# Screening results deposited in PubChem by National Center for Advancing Translational Sciences (NCATS).
# Rows were chosen to be rich in hits. Some 21% of all compounds tested hit in one or more screens of this group.
# Shiga toxin inh – A qHTS for Small Molecule Inhibitors of Shiga Toxin. Vero cells, Shiga toxin protein synthesis inhibition reporter. AID 2315, 2010. actives 9.2% (n = 290,000). inhibition, % at 38.7 µM; in the data active means inhibition mostly above about 28%, no sharp cut-off; inactive means mostly below about 43%; further: 0% is about no effect
# Pf growth 96h – Primary qHTS for delayed death inhibitors of the malarial parasite plastid, 96 hour incubation | P. falciparum luciferase reporter growth, 96 h | Potency, µM (doses to about 28.7 µM), for the others: at the top dose activity change, negative = inhibition, most hits filed as inhibitors | actives 6.9% (n = 320,000) | AID 504834, 2011; further: potency means the concentration at half of the fitted maximal effect; on the % scale 0 is the no-effect control and ±100 the full control effect
#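 Two parasite generations (96 h, 37 C, 5% CO2) of compound exposure in infected erythrocytes (0.05% parasitemia, 2% hematocrit). Luciferase-reporter P. falciparum; decreased luminescence indicates inhibited growth, aimed at apicoplast-acting delayed death.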
# HCMV inh – qHTS Assay for inhibitors of the human cytomegalovirus (HCMV); HFF cells, HCMV-luciferase reporter, 72 h; hits give low values; activity change, negative = inhibition, % at 57.5 µM; actives 4.5% (n = 410,000); in the data active means activity change below about -60%; inconclusive means no clear call, values can overlap the other calls; inactive means above about -39%; further: on the % scale 0 is the no-effect control and ±100 the full control effect
#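 Human foreskin fibroblasts infected with luciferase-reporter HCMV at MOI 1 PFU/cell, compounds at two doses. Luciferase measured 72 h post infection; normalized to buffer-only basal and Salinomycin (10uM) controls.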
# HCV inh – qHTS Assay for Inhibitors of Hepatitis C Virus (HCV) | Huh7.5.1 HCVcc-Cre infection, luciferase reporter, 44 h | Potency, µM (doses to about 41.8 µM), for inactives: at the highest dose activity change, negative = inhibition, usual class: inhibitors | actives 3.4% (n = 340,000); further: potency means the concentration at half of the fitted maximal effect; on the % scale 0 is the no-effect control and ±100 the full control effect
#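 Infectious HCV cell culture screen: compound-treated cells (1,000/well, pre-plated 4 h) are infected with HCVcc-Cre at roughly 0.5 moi and grown 44 h. Infection is quantified by luciferase signal after 15 min substrate incubation at room temperature.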
# Pf growth 48h – Primary qHTS for delayed death inhibitors of the malarial parasite plastid, 48 hour incubation | P. falciparum luciferase growth in erythrocytes, 48 h | Potency, µM (highest dose often 28.7 µM), for the others: top-dose activity change, negative = inhibition, usual class: inhibitors | actives 5.9% (n = 310,000) | AID 504832, 2011; further: potency means the concentration at half of the fitted maximal effect; on the % scale 0 is the no-effect control and ±100 the full control effect
#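 Parasite viability was followed by luminescence of a genomically integrated firefly luciferase. Cultures held 0.1% parasitemia at 2% hematocrit (final), incubated under 5% CO2 at 37 C.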
# CHX counter – Cycloheximide Counterscreen for Small Molecule Inhibitors of Shiga Toxin | cell reporter, cycloheximide protein synthesis inhibition counterscreen | actives 12% (n = 300,000) | max response, %; in the data active means max response mostly above about 13%, no sharp cut-off; inactive means mostly below about 14%; further: read at 38.3 µM for the half of the compounds with a filed dose; 0% is about no effect
# * hit, by the source's call; i = inactive; u = inconclusive; x = no result given; [ ] = remark or other dose. Unless noted, the call rests on the fitted dose curve; in most records, active means well fitted inhibition curve with a large enough effect; inconclusive means small, poorly fitted or top-dose-only effect, or another doubt; inactive means no such curve, though single readings can be large or run the other way.
SMILES,Shiga toxin inh,Pf growth 96h,HCMV inh,HCV inh,Pf growth 48h,CHX counter
O=C(NC1CC2CCCC(C1)N2C(=O)Nc1ccc(F)cc1)c1ccccc1 (stereo unspecified),-4,-5%,-19,-3%,-18%,-3
CCOc1ccc(C(=O)NCC(=O)Nc2ccc(N3CCOCC3)cc2)cc1OCC,124*,137%,21,10%,i,21*
C/C(=N\O)C1CCCCC1,16,20%,x,x,0%,-3
CCN1CCN(CCCNC(=O)c2ccc3c(c2)N(Cc2ccccc2)CCS3)CC1,-6,u,-33,10µM*,u,-2
CC(C)COC(=O)N(C)C[C@H]1OCc2cnnn2CCCC(=O)N([C@@H](C)CO)C[C@H]1C,x,x,-3,x,x,x
CCOC(=O)c1c(C)[nH]c(C)c1C(=O)CSc1nc2ccccc2c(=O)n1-c1ccc(CC)cc1,-2,9.3µM*,u,11%,u,7
O=C(CCl)Nc1ccc(N=Nc2ccccc2)cc1,106*,u,34,-27%,4.7µM*,128*
COC(=O)[C@]1(C)N[C@H](CN(C)S(=O)(=O)c2ccc(OC(F)(F)F)cc2)[C@@H]2C(=O)N(Cc3ccccc3)C(=O)[C@@H]21,x,x,-21,-2%,x,x
COc1ccc(C(=O)N2CCCCC2c2cc(C(=O)NCc3ccc(F)cc3)no2)cc1 (stereo unspecified),x,x,14,x,x,x
Fc1ccc(-n2cc(-c3ccccc3)c3c(NN4CCOCC4)ncnc32)cc1,-11,u,u,u,15µM*,-4
CCOC(=O)c1ccc(NC2=CC(=O)C(=O)c3ccccc32)cc1,23,70%,20,-16%,5.9µM*,13
CCn1cc(C(=O)NN)c(=O)c2cc(F)c(N3CCOCC3)cc21,3,12µM*,-30,-17%,u,-8
CC1Sc2ccc(S(=O)(=O)N3CCC(C(=O)N(C)Cc4ccco4)CC3)cc2NC1=O (stereo unspecified),-1,3%,-20,u,12µM*,2
CCc1cccc(NC(=O)C(NS(=O)(=O)c2ccc3nc(C)sc3c2)C(C)C)c1 (stereo unspecified),x,x,-6,x,x,x
CCOC(=O)C1=C(C)C/C(=N\NC(=O)c2ccccc2O)CC1,38,u,74,3%,u,23*
O=C(CN1CCN(C2CCCCC2)CC1)c1c[nH]c2ccccc12,-2,u,129,-20%,19%,3
Cc1oc2c(CN3CCCCC3)c(O)ccc2c(=O)c1-c1ccc(Cl)cc1,-8,u,x,2%,1.7µM*,-2
CC(C)n1cnc2c(Nc3cccc(F)c3)nc(NCCO)nc21,25,u,-7,-21%,u,19*
Cc1onc(-c2c(F)cccc2Cl)c1C(=O)N1CCOC12CCCCC2,-24,-31%,-7,5%,105%,10
CN(C(=O)c1ccc2c(Cl)c3c(nc2c1)CCC3)c1ccccc1F,x,x,-17,x,x,x
c1ccc(CCNc2nc(-c3cccnc3)cs2)cc1,40*,u,7,-3%,u,62*
CCn1nc(C)c(NC(=O)c2ccc(Br)o2)c1C,-13,u,u,18%,1%,-3
COc1ccc(CNC(=O)CSc2nc3ccc(N)cc3s2)cc1,-9,22%,47,-14%,6%,-2
CCOC(=O)C1=C(C)NC(=O)NC1c1ccc(-c2ccc(Cl)cc2)o1 (stereo unspecified),15,-18%,9,u,8%,-3
CC1(C)CN2C(=O)c3ccccc3C2(C)S1 (stereo unspecified),1,-6%,-9,-5%,346%,6
SMILES,Shiga toxin inh,Pf growth 96h,HCMV inh,HCV inh,Pf growth 48h,CHX counter
Cc1cc(C(=O)NCCN2CCOCC2)c2ccccc2n1,x,x,-1,14%,x,x
COC(=O)c1c(-c2ccc(C)cc2)csc1NC(=O)Cc1ccc(OC)c(OC)c1,7,u,-65*,u,x,0
Cc1ccc(-c2nc3c(c(=O)[nH]c(=O)n3CC(C)C)n2CC(C)C)cc1[N+](=O)[O-],-13,u,-62*,u,u,-2
COc1cccc(-c2ncn(CCc3ccccc3OC)c2C(C)C)c1,x,x,-101*,x,x,x
c1ccc2[nH]c(CSc3nc4ccccc4o3)nc2c1,137*,-9%,u,u,28%,42*
COc1cc(Cl)c(NC(=O)c2cc(S(=O)(=O)N3CCCCC3)c[nH]2)c(OC)c1,x,x,-15,x,x,x
O=C(NC(=S)NNC(=O)c1cccs1)c1ccco1,19,u,59,u,u,29*
CCC(CC)C(=O)Nc1cccc(-c2nc3cccnc3s2)c1,x,x,-33,x,x,x
O=C(CCn1nc(-c2ccc(Cl)cc2)ccc1=O)N1CCN(c2ccc(F)cc2)CC1,-3,14%,-24,u,u,-4
Cc1cccc(NC(=O)CCNC(=O)c2ccc(Br)cc2)c1C,-5,15%,32,-6%,-8%[0.00184 µM],-2
C#CCOCCOCCOCCNc1nc(N2CCN(C(=O)C([C@@H](C)CC)n3cc(C(N)Cc4ccc(O)cc4)nn3)CC2)nc(N2CCN(C(=O)[C@H](CCC(=O)O)n3cc(C(N)CO)nn3)CC2)n1 (stereo partly specified),-4,18%,x,18%,3%,-2
C/C(=N\NC(=O)c1ccc(CN2CCc3ccccc3C2)cc1)c1ccccc1O,3,-21%,-96*,5.6µM*,u,17
C#CCN(C[C@@H]1[C@@H](OC(=O)NC2CC2)[C@@H](OC(=O)NC2CC2)CN(C(=O)OC(C)C)N1C(=O)OC(C)C)S(=O)(=O)c1ccc(C)cc1,x,x,2,x,x,x
Cc1ccccc1NC(=S)NC(=O)c1cc(-c2ccccc2)nc2ccccc12,-3,9.3µM*,12,u,u,-1
COc1nc(N)nc(NC(=O)c2cccs2)c1N=O,x,x,-78*,-5%,x,x
CCOc1ccccc1NC(=O)CCc1c(C)nn(-c2ccc(N3CCOCC3)nn2)c1C,x,x,-3,x,x,x
O=C(Nc1ncc([N+](=O)[O-])s1)c1cccs1,27*,11%,u,u,140%,37*
O=C(CSc1nnc(CNC(=O)c2ccc(F)cc2)o1)Nc1nccs1,-5,38%,4,-14%,5%,-1
Cc1cc(C)cc(-n2c(SCC(=O)Nc3ccccc3)nc3c(oc4ccccc43)c2=O)c1,x,x,1,x,x,x
CCOc1ccccc1OCCn1nnc2ccccc21,22,10µM*,51,6%,0%,8
CCOC(=O)c1c(C)c(-c2ccccc2)n(CC(=O)NC(CC)Cc2ccccc2)c1C (stereo unspecified),x,x,13,x,x,x
c1ccc(Cn2nnnc2C(c2cccnc2)N2CCN(C3CCCCC3)CC2)cc1 (stereo unspecified),-35,13µM*,10,-35%,u,-5
Cn1ncc2c(=S)nc(Cl)[nH]c21,x,x,48,5%,x,x
